From PubChem BioAssay (NCI)
The panel holds about 79,000 compounds, 15% with a hit somewhere; the sample as a whole holds those more often. Cut-off read from the data, not from the text of the source: active = growth inhibition above about 70%; inactive = the rest.

Columns and labels:
[1] = NCI Yeast Anticancer Drug Screen. Data for the rad50 strain (AID 155);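 note: 0% = growth of vehicle-only cultures of the same strain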; conditions: S. cerevisiae rad50 strain growth inhibition; at 50.0 µM; stronger effect = higher value
Outline: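 Inhibition values express reduced yeast growth in compound-treated cultures relative to vehicle-treated controls.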

[2] = NCI Yeast Anticancer Drug Screen. Data for the mec2-1 strain (AID 157); conditions: S. cerevisiae mec2-1 strain, at 50.0 µM, stronger effect = higher value
Outline: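 mec2-1 yeast strain, carrying an alteration in DNA damage repair or cell cycle control, was exposed to compounds; growth inhibition was measured relative to vehicle-treated controls.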

[3] = NCI Yeast Anticancer Drug Screen. Data for the sgs1 mgt1 strain (AID 161);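 note: 0% = growth of cultures given vehicle only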; conditions: S. cerevisiae sgs1 mgt1 strain, at 50.0 µM, stronger effect = higher value
Outline: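 Growth of a repair-deficient yeast mutant was monitored after compound treatment and expressed as inhibition relative to vehicle-treated cultures.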

[4] = NCI Yeast Anticancer Drug Screen. Data for the cln2 rad14 strain (AID 165);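 note: 0% = growth equal to vehicle treated cultures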; conditions: S. cerevisiae cln2 rad14 strain, at 50.0 µM, stronger effect = higher value
Outline: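 Yeast carrying cln2 and rad14 alterations (cell cycle control and DNA damage repair) were exposed to compounds. Growth inhibition was measured against vehicle-treated controls.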

[5] = NCI Yeast Anticancer Drug Screen. Data for the bub3 strain (AID 167); conditions: S. cerevisiae bub3 mutant strain, at 50.0 µM, stronger effect = higher value
Outline: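 Steps: expose the mutant yeast strain to compound; grow alongside vehicle-treated cultures; measure growth; express inhibition against the vehicle cultures.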

[6] = NCI Yeast Anticancer Drug Screen. Data for the mlh1 rad18 strain (AID 175); conditions: S. cerevisiae mlh1 rad18 strain growth inhibition; at 50.0 µM; stronger effect = higher value
Outline: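 Growth inhibition of the yeast strain was measured after compound exposure and expressed relative to vehicle-treated controls. The strain carries defined defects in DNA damage repair.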

Measured: growth inhibition

Cc1ccccc1S(=O)(=O)Nn1cnc2ccc(S(=O)(=O)Nc3ccc(Cl)cc3)cc2c1=O
inactive: [1] 40.1% | [2] 0.25% | [3] 40.6% | [4] 6.95% | [5] 23.9% | [6] 30.1%

O=C(CCl)OCCCc1ccccc1
inactive: [1] -10.6% | [2] 44.2% | [3] 49.6% | [4] -6.3% | [5] 17% | [6] 36%

CCOC(=O)/C(C#N)=C/C=C1C=CN(C)C=C1
inactive: [1] 8.95% | [2] -4.4% | [3] -1.4% | [4] -30.9% | [5] 0.1% | [6] -10.1%

Nc1nc2c(c(-c3cccc(Cl)c3)n1)COC/C2=C\c1cccc(Cl)c1
inactive: [1] 26.3% | [2] 20.8% | [3] 25.2% | [4] 20.2% | [5] 25.4% | [6] 24%

COc1cc2nc(Sc3c([N+](=O)[O-])ncn3C)[nH]c2cc1OC
inactive: [1] -41.6% | [2] -33.3% | [3] -30% | [4] -23% | [5] -43.5% | [6] -46%

CN(C)c1ccccc1C(=O)NNC(=S)Nc1ccccc1
inactive: [1] 20.9% | [2] -1.75% | [3] 42.7% | [4] -13.1% | [5] 30.4% | [6] 19.4%

COc1cc2c(c(OC)c1OC)-c1ccc(SC)c(=O)cc1[C@@H](NC(=O)CO)CC2
inactive: [1] 30% | [2] 14.3% | [3] 19.6% | [4] 19.6% | [5] 21.1% | [6] 22.2%

c1ccn2c(CCc3nnc4ccccn34)nnc2c1
inactive: [1] -1.75% | [2] -8.4% | [3] -6.35% | [4] -18.3% | [5] -1.9% | [6] -13.1%

COc1ccc(/C=C2\N=C(c3ccccc3)OC2=O)c(Cl)c1OC
inactive: [1] -9.35% | [2] -3.5% | [3] -25% | [4] 1.6% | [5] -5.25% | [6] -3%

CC1(C)C2CC3C(=CCC4C(=O)C5CC=C6C(CC7CC6C7(C)C)C5C(=O)C43)C1C2 (stereo unspecified)
inactive: [1] 23.6% | [2] -6.1% | [3] 14% | [4] -20% | [5] -5.2% | [6] -1.65%

c1coc(C2OCCO2)c1
inactive: [1] -24.1% | [2] -31.6% | [3] -26.6% | [4] 6.75% | [5] -21.8% | [6] -3.1%

CCN(CC)Cc1cc(Nc2ncnc3sc(C)c(C)c23)ccc1O
inactive: [1] 9.05% | [2] 9.95% | [3] 1.3% | [4] -13.2% | [5] -10.3% | [6] -15.7%

CC(O)c1cccc(NC(=O)NC(C)(C)C)c1 (stereo unspecified)
inactive: [1] 0.6% | [2] 3.05% | [3] -5% | [4] -74% | [5] 10.8% | [6] -6%

O=C1c2cc(Cl)ccc2-c2ccc(N=Cc3ccccc3Cl)cc21
inactive: [1] 1.65% | [2] -1.55% | [3] -7.8% | [4] -89.5% | [5] 34.1% | [6] -1.35%

CC12CC(c3ccccc3)C(C)(C(c3ccccc3)=C1c1ccccc1)C2(O)c1ccccc1 (stereo unspecified)
inactive: [1] -2.85% | [2] 0.1% | [3] 12.7% | [4] -13.3% | [5] -2.45% | [6] 13.4%

CC(C)(Oc1ccc(/C=C/C(=O)c2ccc(Cl)cc2)cc1)C(=O)Nc1c(Cl)cccc1Cl
inactive: [1] 0.85% | [2] -2.05% | [3] 2.6% | [4] 12.1% | [5] 12.8% | [6] 19%

CC1(C)N=C(N)N=C(N)N1c1cccc(/C=C/c2ccc([N+](=O)[O-])cc2)c1
inactive: [1] 2.45% | [2] -7.35% | [3] -6.1% | [4] -43% | [5] -3.3% | [6] 9.75%

Cc1cc(S(=O)(=O)Nc2nc(N)n(C)n2)c(S)cc1Cl
inactive: [1] -19.1% | [2] -18.3% | [3] -3.3% | [4] -3.1% | [5] -29.2% | [6] -1.85%

CCOC(Cn1ccccc1=N)OCC
inactive: [1] 12.8% | [2] -11.7% | [3] -12.6% | [4] -40% | [5] -7.3% | [6] 4.15%

CN(C)CCCSc1n[nH]c(=O)[nH]c1=O
inactive: [1] 6.4% | [2] 2.5% | [3] -11.3% | [4] -19.7% | [5] 1.6% | [6] -10.1%

O=[N+]([O-])C(C=Nc1ccccc1)C=Nc1ccccc1 (stereo unspecified)
inactive: [1] 6.35% | [2] -23% | [3] -2.85% | [4] -2.25% | [5] -13.4% | [6] 0.45%

Clc1ccc2ncccc2c1
inactive: [1] 29.8% | [2] 18% | [3] 7.7% | [4] -24.1% | [5] 7.95% | [6] 17%

CCOC(=O)c1cnc(N)nc1N
inactive: [1] 6.35% | [2] -16.1% | [3] -6.3% | [4] -88.3% | [5] -8.3% | [6] 24.1%

COc1cc2c3c(c1)SC(C)C(=O)N3CCN2 (stereo unspecified)
inactive: [1] -7.85% | [2] -19.9% | [3] 2.55% | [4] 10.2% | [5] -3.5% | [6] 6.55%

C1=CCc2cc3c(cc2=C1)C=c1ccccc1=3
inactive: [1] -12.3% | [2] -19.4% | [3] -11.2% | [4] -5.9% | [5] -8.2% | [6] -19.4%

BrCCC1(CCBr)CCCCC1
inactive: [1] 54% | [2] 39.4% | [3] 44.6% | [4] 24.9% | [5] 48.6% | [6] 57.8%

COc1ccc2c(c1)C(=O)OCCC2
inactive: [1] 25.4% | [2] 17.5% | [3] -26.6% | [4] 10.3% | [5] -36.4% | [6] -9.95%

CC(C)c1ccc(OC(=O)N(c2ccccc2)c2ccccc2)cc1
inactive: [1] 12.4% | [2] 15% | [3] -5.35% | [4] 3.5% | [5] -1.6% | [6] -2.8%

CC(Oc1ccc(Br)cc1Br)C(=O)O (stereo unspecified)
inactive: [1] 4.1% | [2] -16.2% | [3] 1.2% | [4] 23.2% | [5] -14.5% | [6] 19.1%

O=C(C[n+]1ccccc1Cl)c1ccc(I)cc1
inactive: [1] 18.2% | [2] 24.8% | [3] 53% | [4] 9.05% | [5] 19.9% | [6] 56.8%

O=C(O)c1ccn(-c2cccc(-n3ccc(C(=O)O)n3)n2)n1
inactive: [1] -1.05% | [2] -17.1% | [3] 2.25% | [4] -47.7% | [5] -15.4% | [6] -7.1%

C1#CCSCC#CCSC1
inactive: [1] 14.2% | [2] 3.4% | [3] 11.1% | [4] 24.2% | [5] 40% | [6] 24%

CN(C)N=Nc1c(Cl)cccc1Cl
inactive: [1] 3.35% | [2] 26.7% | [3] -6.6% | [4] -13% | [5] 2.35% | [6] 7.75%

Cc1cccc(NC(=O)NC(O)C(Cl)(Cl)Cl)c1 (stereo unspecified)
inactive: [1] 1.65% | [2] -3.35% | [3] -6.25% | [4] -43% | [5] -16.6% | [6] 0.95%

CP(=O)(c1ccccc1)c1ccccc1OCCCOCCCOc1ccccc1P(C)(=O)c1ccccc1 (stereo unspecified)
inactive: [1] -4.8% | [2] 3.4% | [3] 0.45% | [4] 8.1% | [5] -3.55% | [6] -10.6%

COc1cc2ccncc2cc1O
inactive: [1] -7.25% | [2] -18.4% | [3] -26.3% | [4] -4.25% | [5] 9.45% | [6] -16.1%
